Binding signal data for 1 sequence are collected here from PMC7862700, “An all-to-all approach to the identification of sequence-specific readers for epigenetic DNA modifications on cytosine”.

What all share (test): DAPPL (digital affinity profiling via proximity ligation, sequencing); 10 mM Tris-HCl pH 7.5, 50 mM NaCl, 1 mM DTT, 4% glycerol, room temperature, 30 min; GST-TFs on glutathione beads, 16-mer random dsDNA library, 0.1% formaldehyde crosslink after washing; high values mean tight binding
One experiment deals with T1, FEV (Homo sapiens, UniProt Q99581 1-238).
T1 sequence: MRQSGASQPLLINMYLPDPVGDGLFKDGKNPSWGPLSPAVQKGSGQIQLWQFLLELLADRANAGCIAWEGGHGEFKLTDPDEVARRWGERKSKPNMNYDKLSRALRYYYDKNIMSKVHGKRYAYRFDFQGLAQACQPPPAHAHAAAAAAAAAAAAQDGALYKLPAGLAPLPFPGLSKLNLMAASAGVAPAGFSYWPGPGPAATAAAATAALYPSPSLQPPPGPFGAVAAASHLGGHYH
As to conditions: protein: recombinant; tags: N-terminal GST; dsDNA, one strand shown. In outline:
(§1)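 After expression in yeast as GST fusions, human transcription factors were bound to glutathione beads, DNA-barcoded and mixed with a tag-only sample. The pools were incubated with 200 nmole of a 16-mer random double-stranded DNA library in Tris/NaCl/DTT/glycerol buffer (30 min, room temperature), washed and crosslinked with 0.1% formaldehyde. Proximity ligation with BsaI/T4 ligase ran for 1 h at 37 °C, before PCR amplification and sequencing on an Illumina NextSeq500. Binding signal is a hexamer's read frequency for a factor divided by its frequency for the tag-only sample.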

The next experiment addresses ETV5 (Homo sapiens, UniProt P41161 1-510). As to conditions: protein: recombinant; tags: N-terminal GST; dsDNA, one strand shown. The method in brief: as §1
A further experiment addresses HSF1 (Homo sapiens, UniProt Q00613 1-529). As to conditions: protein: recombinant; tags: N-terminal GST; chain copies: 3; dsDNA, one strand shown. In outline: as §1
A further experiment concerns the target T2, SPIC (Homo sapiens, UniProt Q8N5J4 1-248).
T2 sequence: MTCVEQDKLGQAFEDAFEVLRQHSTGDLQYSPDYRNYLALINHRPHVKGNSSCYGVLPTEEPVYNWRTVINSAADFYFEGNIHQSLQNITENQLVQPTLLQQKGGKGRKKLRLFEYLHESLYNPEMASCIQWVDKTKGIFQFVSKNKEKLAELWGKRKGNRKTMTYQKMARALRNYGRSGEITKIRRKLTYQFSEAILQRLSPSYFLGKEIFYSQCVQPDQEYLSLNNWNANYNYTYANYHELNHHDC
Conditions: protein: recombinant; tags: N-terminal GST; dsDNA, one strand shown. The method in brief:
as §1

In a further experiment the target is ELF4 (Homo sapiens, UniProt Q99607 1-663). As to conditions: protein: recombinant; tags: N-terminal GST; dsDNA, one strand shown. The method in brief:
as §1

The next experiment addresses T3, ELK4 (Homo sapiens, UniProt P28324-2 1-405).
T3 sequence: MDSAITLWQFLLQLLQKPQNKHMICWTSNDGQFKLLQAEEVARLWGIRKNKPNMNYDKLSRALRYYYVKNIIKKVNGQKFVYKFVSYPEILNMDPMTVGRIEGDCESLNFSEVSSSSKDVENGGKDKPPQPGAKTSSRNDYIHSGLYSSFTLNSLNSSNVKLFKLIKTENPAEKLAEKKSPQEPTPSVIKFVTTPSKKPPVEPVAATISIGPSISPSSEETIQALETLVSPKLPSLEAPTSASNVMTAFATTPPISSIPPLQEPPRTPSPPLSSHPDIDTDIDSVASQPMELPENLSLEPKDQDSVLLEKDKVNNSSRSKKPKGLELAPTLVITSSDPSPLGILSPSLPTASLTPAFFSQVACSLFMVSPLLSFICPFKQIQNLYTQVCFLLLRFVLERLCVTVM
Conditions: protein: recombinant; tags: N-terminal GST; dsDNA, one strand shown. The method in brief: as §1

The next experiment addresses T4, ETV2 (Homo sapiens, UniProt O00321 1-342).
T4 sequence: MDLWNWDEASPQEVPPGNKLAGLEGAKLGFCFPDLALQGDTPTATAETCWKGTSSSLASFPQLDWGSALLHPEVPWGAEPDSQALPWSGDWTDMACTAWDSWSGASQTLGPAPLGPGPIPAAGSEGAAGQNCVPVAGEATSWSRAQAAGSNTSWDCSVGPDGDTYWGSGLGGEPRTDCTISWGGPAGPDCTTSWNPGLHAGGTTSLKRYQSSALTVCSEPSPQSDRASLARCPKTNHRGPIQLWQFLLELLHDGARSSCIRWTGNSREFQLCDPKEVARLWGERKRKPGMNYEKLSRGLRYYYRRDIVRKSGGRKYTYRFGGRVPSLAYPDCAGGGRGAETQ
Conditions: protein: recombinant; tags: N-terminal GST; dsDNA, one strand shown. In outline: as §1

The next experiment has as its target T5, ELF3 (Homo sapiens, UniProt P78545 1-371).
T5 sequence: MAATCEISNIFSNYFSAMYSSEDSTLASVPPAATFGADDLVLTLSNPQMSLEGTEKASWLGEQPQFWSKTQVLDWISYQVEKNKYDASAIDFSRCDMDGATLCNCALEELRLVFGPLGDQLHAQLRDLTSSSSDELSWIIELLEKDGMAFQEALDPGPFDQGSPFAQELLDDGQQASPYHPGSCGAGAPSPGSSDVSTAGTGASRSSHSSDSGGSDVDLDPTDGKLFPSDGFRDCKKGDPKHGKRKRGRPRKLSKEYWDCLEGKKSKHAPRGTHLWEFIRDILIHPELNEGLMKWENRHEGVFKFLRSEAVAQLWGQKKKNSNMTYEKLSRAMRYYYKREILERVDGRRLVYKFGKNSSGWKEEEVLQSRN
As to conditions: protein: recombinant; tags: N-terminal GST; dsDNA, one strand shown. The method in brief: as §1

For another experiment, the target named is CRX (Homo sapiens, UniProt O43186 1-299). Conditions: protein: recombinant; tags: N-terminal GST; dsDNA, one strand shown. In outline: as §1
Sequence of CRX (O43186 whole entry): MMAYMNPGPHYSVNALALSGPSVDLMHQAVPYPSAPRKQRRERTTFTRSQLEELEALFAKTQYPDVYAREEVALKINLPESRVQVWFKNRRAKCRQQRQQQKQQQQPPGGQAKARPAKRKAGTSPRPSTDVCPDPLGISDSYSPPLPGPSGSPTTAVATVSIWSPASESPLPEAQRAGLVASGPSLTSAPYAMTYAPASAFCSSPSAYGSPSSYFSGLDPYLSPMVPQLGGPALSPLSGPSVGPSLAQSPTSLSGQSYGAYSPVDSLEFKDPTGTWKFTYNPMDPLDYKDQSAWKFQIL
The target of the next experiment is ETV1 (Homo sapiens, UniProt P50549 1-477). Conditions: protein: recombinant; tags: N-terminal GST; dsDNA, one strand shown. In outline:
as §1

Another experiment has as its target T6, ERF (Homo sapiens, UniProt P50548 1-548).
T6 sequence: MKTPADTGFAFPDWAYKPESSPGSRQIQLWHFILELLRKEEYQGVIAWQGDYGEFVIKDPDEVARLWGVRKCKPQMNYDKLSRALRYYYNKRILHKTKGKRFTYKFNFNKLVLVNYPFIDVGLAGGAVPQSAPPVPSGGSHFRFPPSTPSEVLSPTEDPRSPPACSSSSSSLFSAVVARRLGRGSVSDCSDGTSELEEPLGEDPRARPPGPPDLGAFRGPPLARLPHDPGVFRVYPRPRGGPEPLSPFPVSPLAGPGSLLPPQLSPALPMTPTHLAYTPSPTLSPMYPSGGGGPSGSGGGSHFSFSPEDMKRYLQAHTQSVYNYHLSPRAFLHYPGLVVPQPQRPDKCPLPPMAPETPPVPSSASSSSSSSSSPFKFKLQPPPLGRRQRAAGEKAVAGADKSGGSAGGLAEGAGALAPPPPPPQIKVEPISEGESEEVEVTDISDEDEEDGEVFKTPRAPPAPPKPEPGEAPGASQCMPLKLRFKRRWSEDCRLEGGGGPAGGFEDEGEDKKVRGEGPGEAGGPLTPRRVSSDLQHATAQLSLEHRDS
As to conditions: protein: recombinant; tags: N-terminal GST; dsDNA, one strand shown. In outline: as §1

A further experiment addresses T7, ETV3L (Homo sapiens, UniProt Q6ZN32 1-361).
T7 sequence: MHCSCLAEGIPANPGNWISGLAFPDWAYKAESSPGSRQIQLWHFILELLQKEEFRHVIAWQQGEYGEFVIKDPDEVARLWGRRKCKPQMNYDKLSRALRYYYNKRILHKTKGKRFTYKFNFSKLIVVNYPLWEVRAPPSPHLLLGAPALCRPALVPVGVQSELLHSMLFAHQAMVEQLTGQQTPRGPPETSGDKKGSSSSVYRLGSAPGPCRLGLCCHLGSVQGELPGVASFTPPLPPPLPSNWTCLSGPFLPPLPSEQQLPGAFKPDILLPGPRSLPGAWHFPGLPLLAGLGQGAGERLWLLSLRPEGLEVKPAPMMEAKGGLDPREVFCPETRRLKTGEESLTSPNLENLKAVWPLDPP
Conditions: protein: recombinant; tags: N-terminal GST; dsDNA, one strand shown. The method in brief: as §1

The next experiment concerns the target T8, ETS2 (Homo sapiens, UniProt P15036 1-469).
T8 sequence: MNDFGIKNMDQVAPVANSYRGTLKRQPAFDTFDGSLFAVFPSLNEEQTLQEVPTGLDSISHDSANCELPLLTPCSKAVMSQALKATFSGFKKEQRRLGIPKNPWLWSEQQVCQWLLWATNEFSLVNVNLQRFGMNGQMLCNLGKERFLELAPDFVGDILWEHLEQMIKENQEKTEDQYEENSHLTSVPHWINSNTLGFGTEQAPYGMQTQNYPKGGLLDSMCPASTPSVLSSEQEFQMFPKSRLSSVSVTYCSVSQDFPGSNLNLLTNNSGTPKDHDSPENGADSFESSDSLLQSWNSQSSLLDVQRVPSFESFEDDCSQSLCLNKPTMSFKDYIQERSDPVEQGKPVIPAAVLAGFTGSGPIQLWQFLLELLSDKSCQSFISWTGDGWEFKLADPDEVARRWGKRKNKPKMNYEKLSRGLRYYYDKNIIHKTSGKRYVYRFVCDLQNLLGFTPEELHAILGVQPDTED
Conditions: protein: recombinant; tags: N-terminal GST; dsDNA, one strand shown. The method in brief:
as §1

Another experiment concerns the target T9, SPDEF (Homo sapiens, UniProt O95238 1-335).
T9 sequence: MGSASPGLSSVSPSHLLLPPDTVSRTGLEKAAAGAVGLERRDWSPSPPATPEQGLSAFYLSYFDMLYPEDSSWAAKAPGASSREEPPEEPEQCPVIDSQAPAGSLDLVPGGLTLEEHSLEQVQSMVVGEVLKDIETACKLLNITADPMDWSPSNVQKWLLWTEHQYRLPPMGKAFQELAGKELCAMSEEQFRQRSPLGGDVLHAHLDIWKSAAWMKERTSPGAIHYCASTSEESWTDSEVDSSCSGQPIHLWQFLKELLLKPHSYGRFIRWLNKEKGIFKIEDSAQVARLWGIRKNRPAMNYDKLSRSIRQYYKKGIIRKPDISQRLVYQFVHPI
As to conditions: protein: recombinant; tags: N-terminal GST; dsDNA, one strand shown. In outline:
as §1

Another experiment has as its target T10, ETV7 (Homo sapiens, UniProt Q9Y603 1-341).
T10 sequence: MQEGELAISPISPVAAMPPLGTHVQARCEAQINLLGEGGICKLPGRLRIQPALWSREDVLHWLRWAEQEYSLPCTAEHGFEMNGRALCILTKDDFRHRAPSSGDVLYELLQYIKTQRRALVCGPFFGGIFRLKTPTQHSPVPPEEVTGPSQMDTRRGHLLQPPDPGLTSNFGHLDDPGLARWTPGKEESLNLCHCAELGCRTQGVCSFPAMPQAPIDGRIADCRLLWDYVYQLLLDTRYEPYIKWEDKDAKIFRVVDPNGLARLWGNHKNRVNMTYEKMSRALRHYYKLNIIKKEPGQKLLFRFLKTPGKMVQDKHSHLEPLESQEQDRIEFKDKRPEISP
Conditions: protein: recombinant; tags: N-terminal GST; dsDNA, one strand shown. The method in brief:
as §1

Another experiment addresses T11, ELF5 (Homo sapiens, UniProt Q9UKW6-2 1-255).
T11 sequence: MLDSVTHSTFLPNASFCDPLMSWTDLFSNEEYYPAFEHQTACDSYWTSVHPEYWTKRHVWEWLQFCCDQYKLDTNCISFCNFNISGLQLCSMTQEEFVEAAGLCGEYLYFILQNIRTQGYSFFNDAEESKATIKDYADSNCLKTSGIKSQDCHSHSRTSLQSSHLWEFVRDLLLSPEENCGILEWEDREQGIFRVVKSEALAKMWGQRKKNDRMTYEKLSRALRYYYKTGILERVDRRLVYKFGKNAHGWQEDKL
Conditions: protein: recombinant; tags: N-terminal GST; dsDNA, one strand shown. In outline: as §1

For the next experiment, the target named is T12, ETV3 (Homo sapiens, UniProt P41162-2 1-143).
T12 sequence: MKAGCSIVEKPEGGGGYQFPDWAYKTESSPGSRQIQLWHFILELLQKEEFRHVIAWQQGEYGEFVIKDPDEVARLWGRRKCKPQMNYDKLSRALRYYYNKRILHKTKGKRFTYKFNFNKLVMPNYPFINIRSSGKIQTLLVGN
As to conditions: protein: recombinant; tags: N-terminal GST; dsDNA, one strand shown. The method in brief: as §1

The next experiment addresses ETV6 (Homo sapiens, UniProt P41212 1-452). As to conditions: protein: recombinant; tags: N-terminal GST; dsDNA, one strand shown. The method in brief:
as §1

Sequence of HSF1 (Q00613 whole entry): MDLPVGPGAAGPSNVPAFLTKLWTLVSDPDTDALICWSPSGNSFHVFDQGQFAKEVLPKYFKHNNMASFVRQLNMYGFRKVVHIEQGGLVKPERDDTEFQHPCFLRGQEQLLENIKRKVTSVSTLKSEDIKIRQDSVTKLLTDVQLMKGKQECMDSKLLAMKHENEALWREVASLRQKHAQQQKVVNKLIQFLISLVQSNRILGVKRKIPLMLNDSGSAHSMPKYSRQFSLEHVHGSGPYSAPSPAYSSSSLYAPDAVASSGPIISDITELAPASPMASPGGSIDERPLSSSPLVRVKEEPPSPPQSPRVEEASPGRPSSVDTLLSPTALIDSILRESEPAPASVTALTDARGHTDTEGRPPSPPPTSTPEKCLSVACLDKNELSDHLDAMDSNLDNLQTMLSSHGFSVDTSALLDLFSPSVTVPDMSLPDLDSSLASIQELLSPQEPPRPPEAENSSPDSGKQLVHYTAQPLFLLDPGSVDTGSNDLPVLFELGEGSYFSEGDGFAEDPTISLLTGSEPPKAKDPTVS
Sequence of ETV1 (P50549 whole entry): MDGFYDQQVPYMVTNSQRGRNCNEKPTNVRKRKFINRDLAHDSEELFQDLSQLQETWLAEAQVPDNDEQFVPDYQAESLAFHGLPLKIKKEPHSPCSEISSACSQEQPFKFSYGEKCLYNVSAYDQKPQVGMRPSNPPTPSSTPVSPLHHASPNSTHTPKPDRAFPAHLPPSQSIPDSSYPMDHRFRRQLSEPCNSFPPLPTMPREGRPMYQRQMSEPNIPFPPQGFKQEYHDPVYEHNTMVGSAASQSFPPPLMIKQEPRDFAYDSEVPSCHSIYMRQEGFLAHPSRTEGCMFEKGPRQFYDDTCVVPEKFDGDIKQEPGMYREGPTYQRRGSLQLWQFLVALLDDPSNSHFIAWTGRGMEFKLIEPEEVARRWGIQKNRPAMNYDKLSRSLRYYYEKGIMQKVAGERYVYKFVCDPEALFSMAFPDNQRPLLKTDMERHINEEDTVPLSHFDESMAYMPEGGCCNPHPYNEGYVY
Sequence of ELF4 (Q99607 whole entry): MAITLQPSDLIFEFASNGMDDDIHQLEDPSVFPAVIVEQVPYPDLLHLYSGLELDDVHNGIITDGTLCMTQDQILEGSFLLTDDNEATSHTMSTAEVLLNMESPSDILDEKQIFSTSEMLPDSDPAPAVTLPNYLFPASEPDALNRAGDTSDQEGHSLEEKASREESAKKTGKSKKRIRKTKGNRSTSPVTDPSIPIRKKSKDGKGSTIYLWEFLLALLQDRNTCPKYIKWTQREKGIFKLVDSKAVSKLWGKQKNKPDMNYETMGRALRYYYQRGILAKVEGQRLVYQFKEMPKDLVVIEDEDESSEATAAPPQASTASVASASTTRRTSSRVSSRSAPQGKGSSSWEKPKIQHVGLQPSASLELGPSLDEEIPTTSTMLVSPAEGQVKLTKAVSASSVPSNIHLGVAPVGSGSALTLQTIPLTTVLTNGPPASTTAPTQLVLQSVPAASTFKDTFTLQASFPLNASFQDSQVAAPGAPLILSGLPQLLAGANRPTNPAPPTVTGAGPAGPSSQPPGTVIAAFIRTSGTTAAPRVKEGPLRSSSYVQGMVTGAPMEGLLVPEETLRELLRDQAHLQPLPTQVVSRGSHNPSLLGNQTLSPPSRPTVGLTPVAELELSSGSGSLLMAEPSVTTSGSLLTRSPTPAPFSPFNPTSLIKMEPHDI
Sequence of ETV5 (P41161 whole entry): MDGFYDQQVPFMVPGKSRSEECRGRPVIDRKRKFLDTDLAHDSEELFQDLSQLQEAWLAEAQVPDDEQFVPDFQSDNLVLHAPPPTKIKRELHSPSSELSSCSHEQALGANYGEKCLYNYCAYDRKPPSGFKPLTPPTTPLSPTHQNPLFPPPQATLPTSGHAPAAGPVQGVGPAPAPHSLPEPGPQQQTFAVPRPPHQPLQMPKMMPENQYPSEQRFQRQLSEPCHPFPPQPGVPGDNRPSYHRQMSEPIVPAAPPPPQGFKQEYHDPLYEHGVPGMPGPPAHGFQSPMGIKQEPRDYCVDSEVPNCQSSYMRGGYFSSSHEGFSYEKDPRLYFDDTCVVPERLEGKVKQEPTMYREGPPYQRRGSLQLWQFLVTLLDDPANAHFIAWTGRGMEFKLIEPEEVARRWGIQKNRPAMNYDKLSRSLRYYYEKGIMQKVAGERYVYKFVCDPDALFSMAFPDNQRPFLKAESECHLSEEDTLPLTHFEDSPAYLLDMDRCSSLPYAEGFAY
Sequence of ETV6 (P41212 whole entry): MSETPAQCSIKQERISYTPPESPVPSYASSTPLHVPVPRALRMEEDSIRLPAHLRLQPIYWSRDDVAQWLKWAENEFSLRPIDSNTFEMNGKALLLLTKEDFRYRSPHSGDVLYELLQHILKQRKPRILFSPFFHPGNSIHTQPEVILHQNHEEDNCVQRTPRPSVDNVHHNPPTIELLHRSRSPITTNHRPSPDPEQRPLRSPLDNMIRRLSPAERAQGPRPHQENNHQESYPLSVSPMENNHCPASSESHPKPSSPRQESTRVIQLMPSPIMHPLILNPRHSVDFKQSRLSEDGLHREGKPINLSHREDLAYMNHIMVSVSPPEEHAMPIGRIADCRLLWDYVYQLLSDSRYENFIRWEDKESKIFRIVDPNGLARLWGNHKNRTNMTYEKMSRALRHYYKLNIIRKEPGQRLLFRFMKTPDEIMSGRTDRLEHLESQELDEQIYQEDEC

In the case of TGTCTT, the binding signal with FEV is 1.27 fold enrichment (6-mer frequency, TF over GST control); in the experiment with ETV5, 1.24 fold enrichment (6-mer frequency, TF over GST control); in the experiment with HSF1, 1.13 fold enrichment (6-mer frequency, TF over GST control); with SPIC, 1.39 fold enrichment (6-mer frequency, TF over GST control); in the experiment with ELF4, 1.19 fold enrichment (6-mer frequency, TF over GST control); with ELK4 it was 1.17 fold enrichment (6-mer frequency, TF over GST control). The binding signal with ETV2 is 1.18 fold enrichment (6-mer frequency, TF over GST control); in the experiment with ELF3, 1.25 fold enrichment (6-mer frequency, TF over GST control); with CRX, 1.3 fold enrichment (6-mer frequency, TF over GST control); with ETV1, 1.24 fold enrichment (6-mer frequency, TF over GST control); with ERF, 1.28 fold enrichment (6-mer frequency, TF over GST control); with ETV3L it was 1.32 fold enrichment (6-mer frequency, TF over GST control). The binding signal was 1.28 fold enrichment (6-mer frequency, TF over GST control) in the experiment with ETS2; 1.28 fold enrichment (6-mer frequency, TF over GST control) with SPDEF; 1.25 fold enrichment (6-mer frequency, TF over GST control) in the experiment with ETV7; 1.39 fold enrichment (6-mer frequency, TF over GST control) with ELF5; 1.38 fold enrichment (6-mer frequency, TF over GST control) in the experiment with ETV3; 1.16 fold enrichment (6-mer frequency, TF over GST control) in the experiment with ETV6.
